Compound activity from PubChem.
KDM5B inh = KDM5B demethylase inhibition. Q9UGL1. KDM5B demethylase, FDH-coupled NADH fluorescence (FDH is formaldehyde dehydrogenase). Potency, µM (titrated, usually from 57.7 µM), most hits filed as inhibitors. hit rate 2.6% among 220,000; active = well fitted inhibition curve with a large enough effect; note: 0% is about no effect; nearly all actives have a fitted effect of over 70% in size
Target sequence (Q9UGL1 whole entry, looked up): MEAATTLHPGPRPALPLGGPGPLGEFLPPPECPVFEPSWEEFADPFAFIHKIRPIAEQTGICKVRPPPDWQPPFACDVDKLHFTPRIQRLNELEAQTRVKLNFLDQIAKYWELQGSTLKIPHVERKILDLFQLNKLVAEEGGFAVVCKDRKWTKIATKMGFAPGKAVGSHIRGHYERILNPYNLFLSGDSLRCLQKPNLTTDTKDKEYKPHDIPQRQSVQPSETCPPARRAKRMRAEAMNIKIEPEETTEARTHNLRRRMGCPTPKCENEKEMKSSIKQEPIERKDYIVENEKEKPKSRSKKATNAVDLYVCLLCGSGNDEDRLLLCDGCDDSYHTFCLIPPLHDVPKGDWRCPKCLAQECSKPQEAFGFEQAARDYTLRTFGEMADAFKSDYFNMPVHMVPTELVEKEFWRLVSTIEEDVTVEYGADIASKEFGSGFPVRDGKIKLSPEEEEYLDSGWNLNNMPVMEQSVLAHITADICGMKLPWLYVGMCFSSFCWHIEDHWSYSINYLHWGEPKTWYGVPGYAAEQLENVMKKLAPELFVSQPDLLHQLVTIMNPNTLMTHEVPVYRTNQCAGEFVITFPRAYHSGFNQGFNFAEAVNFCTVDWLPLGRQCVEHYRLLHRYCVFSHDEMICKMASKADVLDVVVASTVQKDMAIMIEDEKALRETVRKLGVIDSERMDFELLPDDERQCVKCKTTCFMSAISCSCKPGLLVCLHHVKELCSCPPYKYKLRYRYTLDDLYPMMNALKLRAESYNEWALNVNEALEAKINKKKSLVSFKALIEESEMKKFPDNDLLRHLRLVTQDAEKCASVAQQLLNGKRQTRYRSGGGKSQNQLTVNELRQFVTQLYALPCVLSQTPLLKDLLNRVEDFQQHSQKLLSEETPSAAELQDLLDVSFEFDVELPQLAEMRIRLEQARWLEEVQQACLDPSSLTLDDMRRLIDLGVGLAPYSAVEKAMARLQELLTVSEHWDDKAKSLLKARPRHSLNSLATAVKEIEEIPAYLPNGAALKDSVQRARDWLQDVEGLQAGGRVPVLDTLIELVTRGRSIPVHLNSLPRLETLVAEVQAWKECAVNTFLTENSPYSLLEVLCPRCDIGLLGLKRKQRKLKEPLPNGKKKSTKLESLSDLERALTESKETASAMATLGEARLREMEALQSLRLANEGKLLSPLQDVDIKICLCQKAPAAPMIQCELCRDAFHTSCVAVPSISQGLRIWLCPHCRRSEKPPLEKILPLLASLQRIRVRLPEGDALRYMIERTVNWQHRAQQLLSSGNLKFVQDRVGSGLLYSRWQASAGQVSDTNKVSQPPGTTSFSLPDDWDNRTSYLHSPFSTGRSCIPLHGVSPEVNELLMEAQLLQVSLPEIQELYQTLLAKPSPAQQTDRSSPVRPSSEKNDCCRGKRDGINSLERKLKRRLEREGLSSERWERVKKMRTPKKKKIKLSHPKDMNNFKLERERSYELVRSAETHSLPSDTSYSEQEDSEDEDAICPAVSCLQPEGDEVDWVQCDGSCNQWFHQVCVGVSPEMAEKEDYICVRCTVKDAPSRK
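Compound dilutions met 200 nM (final) KDM5BΔAP for 10 min at room temperature before substrate addition. The substrate mix held 12.5 µM H3K4me3 with cofactors 25 µM α-ketoglutarate and 50 µM Fe²⁺. NADH signal gain over 30 min defined activity.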
* marks the source's active call; other numbers are inactive results. Shown is part of a subset that was picked to be rich in hits. Potency is the fitted concentration of half-maximal effect.

Nc1cccc(COCC(F)(F)C(F)F)c1 was read as KDM5B inh inactive.
For Nn1c(SCC(=O)NCc2ccc(Cl)cc2)nnc1-c1ccco1 the results were KDM5B inh inactive.
Screening N#Cc1ccc(OCCOc2ccc3ccc(=O)oc3c2)cc1 returned KDM5B inh inactive.
COCCCNC(=O)c1ccc2c(c1)n(Cc1cccc(F)c1)c(=O)c1ccnn12 was read as KDM5B inh 28µM*.
For Cc1cccc(NC(=S)Nc2ccc(S(=O)(=O)Nc3ccccc3)cc2)c1 the results were KDM5B inh inactive.
Screening O=C(NCc1ccc(C(F)(F)F)cc1)c1nc2sccn2c1Br returned KDM5B inh inactive.
Screening Cc1ccccc1-c1cc(-c2c(C)noc2C)cc2c1C(=O)N(C)C2 returned KDM5B inh inactive.
COC(=O)CCOc1ccc(S(=O)(=O)Nc2ccc(F)c(F)c2)cc1 was read as KDM5B inh inactive.
Screening Cc1nc(C)c(C(=O)O)cc1C(=O)O returned KDM5B inh inactive.
CN(C)C(=O)c1cc2c(s1)CCC(C(=O)N1CCN(c3ccccn3)CC1)C2 (centres undefined) was read as KDM5B inh 28µM*.
For C=CCO[C@@H]1CCN2C(=O)c3cc(-c4ccccc4F)ccc3NC(=O)[C@H]12 the results were KDM5B inh inactive.
CCSc1nnc2n(CC)c(=O)c3c(n12)-c1ccccc1CC31CCCCC1 was read as KDM5B inh inactive.
O=C(Cc1c[nH]c2ncc(-c3ccccc3)cc12)Nc1ccc(Cl)cc1 was read as KDM5B inh inactive.
For COc1ccc(-c2ccc3nnc(CNC(=O)c4ccc(C)cc4C)n3n2)cc1 the results were KDM5B inh 28µM*.
Screening CCCn1c(=O)[nH]c(=O)c2c3c(cnc21)C(=O)CC(c1ccc(OC)c(OC)c1)C3 (centres undefined) returned KDM5B inh inactive.
For O=C1CC2(CCN(Cc3ccsc3)CC2)Oc2ccccc21 the results were KDM5B inh 35µM*.
For COc1ccc(OC)c(CN2CCNc3cnc(Nc4cccnc4)cc3C2)c1 the results were KDM5B inh 25µM*.
`OCc1cccc(Nc2ncnc3sccc23)c1` gave KDM5B inh inactive.
`CC(=O)Nc1ccc(CN2CCCCC23Cc2ccccc2CN(C(=O)C(C)C)C3)cc1` (centres undefined) gave KDM5B inh inactive.
For O=C(NCC1CC1)c1cccc(OC2CN(CC3CC=CCC3)C2)c1 (centres undefined) the results were KDM5B inh inactive.
`Cc1cc(C(=O)NCc2ccccn2)sc1C` gave KDM5B inh inactive.
`Cc1ccc2c(C)c(C(=O)N3CCOCC(CO)C3)oc2c1` (centres undefined) gave KDM5B inh inactive.
`CCOC(=O)CN1CCN(c2nc3c(c(=O)[nH]c(=O)n3C)n2Cc2ccccc2F)CC1` gave KDM5B inh inactive.
For COc1ccccc1N1CCN([C@@H]2[C@H](O)[C@H](CO)O[C@@H]2CNS(=O)(=O)c2ccc(Cl)cc2)CC1 the results were KDM5B inh inactive.
COCCCNC(=O)C(=O)NN was read as KDM5B inh inactive.
COCC(C)NC(=O)CCC1CCCO1 (centres undefined) was read as KDM5B inh inactive.
For CC(Sc1ccc2ccccc2n1)C(=O)NC1CC1 (centres undefined) the results were KDM5B inh inactive.
`N#Cc1ccc(COC(=O)c2ccc(N3CCOCC3)nc2)cc1` gave KDM5B inh inactive.
Screening COc1ccc(CNC(=O)c2c(C)noc2-c2ccc(OC(F)(F)F)cc2)cc1 returned KDM5B inh inactive.
For CN(CC(=O)N1CCCC1)C(=O)c1ccc(S(=O)(=O)NCc2ccco2)cc1 the results were KDM5B inh inactive.
For Fc1ccc(C2Cn3cnc(-c4nc(-c5ccc6c(c5)OCO6)no4)c3CO2)cc1 (centres undefined) the results were KDM5B inh inactive.
For Cc1nn(-c2ccc(F)cc2)c(Oc2ccccc2F)c1CCC(=O)NCC(C)C the results were KDM5B inh inactive.
Screening COc1cccc(CNC(=O)c2cc3n(n2)CC(c2ccc(Cl)cc2)OC3)c1 (centres undefined) returned KDM5B inh inactive.
Screening c1cncc(-c2nnc3n2CCN(Cc2ccsc2)C3)c1 returned KDM5B inh inactive.
`Fc1cc(CSc2nccc(C(F)(F)F)n2)c2ncccc2c1` gave KDM5B inh inactive.
Screening CCNC(=O)N1CC[C@@H](CC(=O)O)[C@@H](CC2=NCCc3ccc(C)cc32)C1 returned KDM5B inh inactive.
CCn1ncc(CN(C)C(=O)CC2C(=O)NCCN2C(C)C)c1C (centres undefined) was read as KDM5B inh 32µM*.
Screening CN(CCc1nc2ccccc2[nH]1)C(=O)C1COc2ccccc2C1 (centres undefined) returned KDM5B inh inactive.
For COc1cccc(C2CC(=O)N(c3cccc(C(F)(F)F)c3)C3=C2C(=O)OC3)c1OC (centres undefined) the results were KDM5B inh inactive.
O=C1c2cnc(-c3ccoc3)nc2OCCN1Cc1ccc(F)cc1F was read as KDM5B inh 35µM*.
For CCN(CC)c1cc(CCC(=O)N2CCC(COC)CC2)ccn1 the results were KDM5B inh 25µM*.
Cc1ccc(Cl)cc1NC(=O)NC1(c2ccccc2)CCC1 was read as KDM5B inh inactive.
`CCNc1nc(-c2cc(C)n(-c3cc(C)on3)c2C)cs1` gave KDM5B inh inactive.
For COc1ccc(CNC(=O)c2cccn2-c2nnc(N3CCCCC3)s2)c(OC)c1 the results were KDM5B inh inactive.
Screening O=C(CC1C(=O)Nc2nc(SCc3ccccc3)nn21)Nc1ccccc1 (centres undefined) returned KDM5B inh inactive.
For Cc1noc(C)c1-c1cnc(Nc2ccc(Cl)cn2)c2c1CCO2 the results were KDM5B inh 28µM*.
Screening O=C(C1CC1)N1CC[C@H](c2nc3ccccc3s2)C1 returned KDM5B inh inactive.
CC1=C[C@@H](CN(C)CCC#N)[C@H](C(C)C)C[C@H]1Cc1nnc(-c2ccccc2F)o1 was read as KDM5B inh inactive.
For O=C(Cc1ccccc1Cl)NCc1nnc2ccc(-c3ccccc3)nn12 the results were KDM5B inh 11µM*.
For CC(=O)N(Cc1ccccc1)Cc1cc2cc(C)ccc2[nH]c1=O the results were KDM5B inh inactive.
CCN1CC(C)C(=O)CC1C (centres undefined) was read as KDM5B inh inactive.
For CC(C)OC(C)C(=O)N1CCc2onc(-c3ccc(C(F)(F)F)cc3)c2C1 (centres undefined) the results were KDM5B inh inactive.
CCOC(=O)N1CCN(C(=O)c2cc3cc(C)ccc3[nH]2)CC1 was read as KDM5B inh inactive.
For O=C(c1cc2n(n1)CC(c1ccc(Br)cc1)OC2)N1CCOCC1 (centres undefined) the results were KDM5B inh inactive.
For Cc1ccc(C(=O)NCCc2nnc3ccc(N4CCCC4)nn23)cc1 the results were KDM5B inh inactive.
